The supplement of paper PMC3334620
Whole data set: some 33,000 sequences, median “E-score (-0.5 to 0.5)” near -0.015, cut for the highest 2% near 0.3. For the sample, the highest values were picked, then their nearest neighbours and some sequences at random.

These sequences were tested against T1, Abf1 (UniProt P14164) (assay: PBM E-score (8-mer binding enrichment) (E-score (-0.5 to 0.5)); higher = stronger / more preferred TF binding). Conditions: protein concentration: 200 nM; construct: GST-full length.
T1 sequence: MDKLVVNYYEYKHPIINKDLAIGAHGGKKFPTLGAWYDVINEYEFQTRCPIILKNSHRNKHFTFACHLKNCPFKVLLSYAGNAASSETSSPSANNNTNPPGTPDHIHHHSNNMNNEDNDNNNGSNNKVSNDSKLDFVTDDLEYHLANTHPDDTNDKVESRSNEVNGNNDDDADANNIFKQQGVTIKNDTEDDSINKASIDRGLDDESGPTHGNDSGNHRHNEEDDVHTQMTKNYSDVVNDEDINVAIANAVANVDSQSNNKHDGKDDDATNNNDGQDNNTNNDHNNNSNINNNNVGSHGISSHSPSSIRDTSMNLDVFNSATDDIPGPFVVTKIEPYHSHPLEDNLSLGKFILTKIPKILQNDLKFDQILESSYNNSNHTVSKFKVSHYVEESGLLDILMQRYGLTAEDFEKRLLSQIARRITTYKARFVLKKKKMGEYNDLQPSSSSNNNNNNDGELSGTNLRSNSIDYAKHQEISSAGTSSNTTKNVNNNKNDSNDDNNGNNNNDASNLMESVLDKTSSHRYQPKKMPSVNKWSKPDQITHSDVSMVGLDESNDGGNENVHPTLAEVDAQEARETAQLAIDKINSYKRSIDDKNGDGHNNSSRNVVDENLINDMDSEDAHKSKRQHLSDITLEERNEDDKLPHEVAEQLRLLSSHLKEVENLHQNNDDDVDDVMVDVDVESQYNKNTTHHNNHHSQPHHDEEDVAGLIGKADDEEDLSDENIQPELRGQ
Protocol: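 Universal 'all 10-mer' protein binding microarrays (Agilent AMADID 015681) probed with GST-tagged S. cerevisiae TFs (full-length or DBD) made by in vitro transcription/translation (PURExpress), about 100-200 nM. Bound TF was detected with fluorescent anti-GST. Each ungapped 8-mer (which stands for itself and its reverse complement) is scored by the PBM enrichment score (E-score), a modified Wilcoxon-Mann-Whitney statistic from -0.5 to +0.5, computed with the Universal PBM Analysis Suite. Scale: above 0.35 generally sequence-specific binding.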

In order of rising “PBM E-score” value:
1. CAAGGAGC  -0.363
2. CTGGACCC  -0.279
3. GGAGAGCA  -0.253
4. CTGTCTGC  -0.243
5. CTAGGAGA  -0.236
6. CCACCTAG  -0.225
7. AAGGCTTA  -0.214
8. AAAGAGAG  -0.214
9. AATGCCTA  -0.212
10. CTAATGCC  -0.208
11. CCAGACAG  -0.2
12. AGGTTTCG  -0.199
13. CTCGAGGC  -0.193
14. AACTCCTG  -0.177
15. GCTCACCA  -0.17
16. CATCCGGG  -0.161
17. AGAATGAG  -0.157
18. ACCATCCC  -0.155
19. ATCCACAA  -0.138
20. GGGTGAGA  -0.136
21. AGAAACGC  -0.132
22. AACACTCC  -0.121
23. GAACTTCC  -0.12
24. AGAAGGCG  -0.119
25. GGGGAATA  -0.112
26. GCGTGGAA  -0.105
27. ATCTGAAG  -0.1
28. GAGGAACA  -0.095
29. AACAGAGA  -0.09
30. CATTGGTC  -0.0867
31. GGTCGCAA  -0.0813
32. ACTTACGC  -0.0756
33. CTCACTCC  -0.0715
34. CAGAAACA  -0.0715
35. GCTTACGA  -0.071
36. AAACCGCG  -0.0683
37. GGCAAAAC  -0.0611
38. CGGCCTAA  -0.0583
39. GGGATACA  -0.0572
40. CACAAAAG  -0.0552
41. CCAGCCAC  -0.0544
42. GCCGAAAC  -0.0478
43. ACCCGGAG  -0.0473
44. AGCCAGAG  -0.0331
45. TCTACCAA  -0.0268
46. CCTGGAAC  -0.0203
47. CCGCGACC  -0.0179
48. AGACATTA  -0.0164
49. AAGAGAAA  -0.0161
50. CGAGTCAA  -0.0144
51. ACTATGGA  -0.013
52. AACACTCG  -0.00319
53. AAAACGCA  0.00195
54. GTAGCCCA  0.0106
55. GATGGTGA  0.0135
56. AGGTGAGA  0.0141
57. ATCGACTA  0.029
58. ACGACCGC  0.041
59. AAAATGGC  0.0419
60. GCACGTCA  0.0421
61. CAGAATTC  0.0421
62. CGACATTC  0.0424
63. GTTACTCA  0.0462
64. CACGATCC  0.0482
65. GGGTGAAA  0.0485
66. ACACCAAT  0.0514
67. CAGCTTCG  0.0552
68. AAAATGAA  0.056
69. AAAAACGT  0.0618
70. GAGTAAAA  0.0646
71. CTCACTCA  0.0709
72. TCAGGCGA  0.0781
73. ATTCCGAA  0.0789
74. CGGGATGA  0.0791
75. GAGCACTA  0.0823
76. ACTTGAAT  0.0842
77. ATAACCAT  0.0871
78. GGACGTCA  0.0888
79. CGTTTGGC  0.0893
80. AAAATGAG  0.0916
81. ATGTTCTG  0.093
82. ACCGCTCA  0.0985
83. AACGAAAC  0.101
84. AACGAAAA  0.103
85. ACAATGAC  0.107
86. AGACGTCA  0.107
87. AGACATCG  0.111
88. ATAATGAG  0.117
89. ACGTGGAA  0.118
90. CGACATCC  0.121
91. CAATCGTG  0.122
92. CATTACGA  0.128
93. CTATGATA  0.143
94. AGAATGAA  0.144
95. CAAATGAC  0.144
96. AACGAACG  0.144
97. GTATGAGA  0.145
98. ACACGTCA  0.151
99. CCGCGACA  0.154
100. TCAGGACA  0.156
101. GGGACGTA  0.159
102. GTCTCAAA  0.161
103. AGGTGATG  0.163
104. GAAATGAA  0.164
105. GCCGAAAA  0.173
106. TGCGAAAA  0.175
107. CATCACCA  0.176
108. GTATGACA  0.176
109. AATTACGA  0.186
110. CGGTGAAA  0.186
111. CACGAACA  0.186
112. ACCACTCG  0.187
113. ATATGATG  0.191
114. ATCCACGA  0.199
115. ATAAGATG  0.201
116. AACAAATT  0.201
117. CGGATGAA  0.211
118. CGGTGATC  0.214
119. GGACATCA  0.215
120. AACGAACA  0.215
121. CCGTGTAA  0.217
122. AAACCGTA  0.221
123. ACATGTCA  0.221
124. GACGAATA  0.232
125. ACGTGTAA  0.235
126. GTCACTCA  0.238
127. AATCACCA  0.24
128. GACGAACA  0.253
129. ATAATGAC  0.258
130. ATAATTAC  0.261
131. GATCACCC  0.261
132. CCGTGTCA  0.268
133. CACGATCA  0.272
134. CACGAAAG  0.272
135. CACGAAAC  0.272
136. ATAATTAA  0.274
137. TGACATCA  0.274
138. AAAATGAC  0.297
139. TACGAAAA  0.297
140. CGACATCG  0.301
141. ATAATTAT  0.303
142. GATCACCA  0.308
143. ATCACTCG  0.31
144. CACGAAAA  0.31
145. TATTACGA  0.311
146. GAAATGAC  0.312
147. TGACGTCA  0.314
148. CGACATCA  0.315
149. ATCCACGG  0.316
150. ATATGATA  0.316
151. CGACATTA  0.317
152. CCGCGACG  0.32
153. ACTTACGA  0.325
154. TCGTGTCA  0.326
155. GTATGATA  0.327
156. AGAATGAT  0.33
157. TCACGTCA  0.331
158. TCATGTCA  0.332
159. CGGTGATA  0.334
160. TCGTGGAA  0.336
161. GACGAAAA  0.337
162. CACGATCG  0.339
163. TCGTGTAA  0.343
164. ATAATGAT  0.344
165. GACGAAAC  0.344
166. ATCACTCC  0.345
167. TACGAACA  0.351
168. AGGTGATA  0.357
169. TATCACCA  0.364
170. ATCACTCA  0.369
171. CACGAACG  0.372
172. GGGTGATA  0.38
173. AAAATGAT  0.387
